# ELG1 repair inh – inhibitors of ELG1-dependent DNA repair in HEK293T cells; AID 504467; Potency, µM (doses to about 46.1 µM), actives largely listed as inhibitors; HEK293T ELG1-luciferase reporter, luminescence, 16 h; DNA damage induced by 5-fluorouridine; 330,000 compounds, 2.3% hits; also: nearly all actives have a fitted effect of over 55% in size
#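 Cells (2,000 per well) received 5-fluorouridine plus test compound or DMSO and were incubated 16 hr at 37 °C, 5% CO2. Luciferase activity was read by luminescence 30 min after ONE-Glo addition; signal suppression marked inhibition of damage-induced ELG1 function.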
# Rab9 prom act – activators of Rab9 promoter | Huh7 Rab9 promoter-luciferase reporter, luminescence, 24 h | Potency, µM (series often up to 9.22 µM), hits mostly activators | 320,000 compounds, 2.8% hits; also: nearly all actives have a fitted effect of over 60% in size
#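 Huh7 cells stably carrying a Rab9 promoter-luciferase reporter, 1500 cells per well in OP-MEM I with 10% FBS, treated with compound 24 hours at 37C. Luciferase activity read by luminescence after 10 minutes with Amplite reagent.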
# NPC1 prom act – NPC1 promoter activation; Potency, µM (series often up to 9.22 µM), most hits filed as activators; 320,000 compounds, 2.4% hits; AID 485313; Huh7 NPC1 promoter luciferase reporter, 24 h; also: nearly all actives have a fitted effect of over 60% in size
#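 Huh7 cells stably carrying NPC1 promoter–luciferase, plated in Opti-MEM with 10% FBS for 2 h, were exposed to compound in DMSO for 24 h at 37 °C; luciferase reagent was added for 10 min and luminescence read.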
# ELG1 genotoxic – inducers of genotoxicity in HEK293T ELG1-luciferase cells. HEK293T ELG1-luciferase reporter, luminescence, 16 h. AID 504466. 330,000 compounds, 1.3% hits. Potency, µM (series often up to 46 µM), actives largely listed as activators; also: nearly all actives have a fitted effect of over 60% in size
#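 Step 1: seed 2,000 HEK293T ELG1-luciferase cells per well. Step 2: add compound or DMSO, incubate 16 hr at 37 °C. Step 3: ONE-Glo, 30 min at room temperature, read luminescence.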
# SMN2 splice enh – SMN2 splice variant enhancement; HEK293 SMN2-luciferase splicing reporter, luminescence, 30-36 h; Potency, µM (series often up to 46.1 µM), most hits filed as activators; 210,000 compounds, 2.8% hits; also: nearly all actives have a fitted effect of over 55% in size
#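 qHTS luciferase splicing reporter: luminescence rises when SMN2 exon 7 is included in transfected HEK293 cells. Compound exposure lasted 30-36 h at 37C, with 4.5 mM final sodium butyrate as control, followed by a ONE-Glo read.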
# FLuc modulator – firefly luciferase modulation, counter-screen for miR-21 project; AID 588342; P08659; 360,000 compounds, 6.9% hits; purified FLuc, Km substrates, luminescence inhibition; Potency, µM (series often up to 57.5 µM), most hits filed as inhibitors; also: nearly all actives have a fitted effect of over 55% in size
# Target sequence (P08659 whole entry, looked up): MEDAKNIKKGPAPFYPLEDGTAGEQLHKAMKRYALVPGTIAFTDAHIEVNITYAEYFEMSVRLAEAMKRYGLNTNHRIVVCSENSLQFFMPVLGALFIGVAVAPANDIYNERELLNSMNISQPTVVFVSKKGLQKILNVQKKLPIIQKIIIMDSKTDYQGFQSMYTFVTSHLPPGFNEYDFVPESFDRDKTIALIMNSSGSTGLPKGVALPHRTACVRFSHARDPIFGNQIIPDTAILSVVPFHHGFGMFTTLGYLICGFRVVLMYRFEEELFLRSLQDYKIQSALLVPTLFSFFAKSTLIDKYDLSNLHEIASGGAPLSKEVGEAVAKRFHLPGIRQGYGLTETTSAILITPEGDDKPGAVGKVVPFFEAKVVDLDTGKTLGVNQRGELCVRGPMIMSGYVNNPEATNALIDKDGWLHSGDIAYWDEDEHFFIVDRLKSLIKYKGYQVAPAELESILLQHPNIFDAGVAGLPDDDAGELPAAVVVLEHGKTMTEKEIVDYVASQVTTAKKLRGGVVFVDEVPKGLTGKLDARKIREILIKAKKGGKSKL
#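 Purified P. pyralis luciferase, 10 nM final, with Km-level 10 uM D-luciferin and 10 uM ATP in 50 mM Tris acetate pH 7.5, 10 mM Mg acetate, 0.01% Tween-20, 0.05% BSA; 6-point qHTS titration about 60 µM downward; luminescence read.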
# A number is an active result; n = inactive; u = inconclusive; x = not tested or not shown; [ ] = remark or other dose. The list is not random: actives were taken first. Their share in the collection is about 9.3%. Calls follow the shape of the dose curve; as a rule, active = well fitted curve in the direction sought with a large enough effect; inconclusive = small, poorly fitted or top-dose-only effect, or another doubt; inactive = no such curve, though single readings can be large; an effect the other way counts as inactive or inconclusive.
SMILES,ELG1 repair inh,Rab9 prom act,NPC1 prom act,ELG1 genotoxic,SMN2 splice enh,FLuc modulator
O=C(Nc1ccc(Cl)cn1)Nc1ccccc1F,u,n,n,n,u,u
CC(=O)Nc1ccc(S(=O)(=O)N2CCCC(C(=O)N3CCN(c4ccccc4)CC3)C2)cc1 (configuration not stated),21µM,n,n,n,x,n
Fc1ccc2[nH]c3c(N4CCN(c5ccccc5)CC4)ncnc3c2c1,7.3µM,n,n,n,n,n
Cc1ccc(NC(=O)CNCc2ccccc2)c(Br)c1,u,n,n,u,n,u
Cc1cc(Cl)ccc1N(CC(=O)N=Nc1c(O)[nH]c2ccccc12)S(C)(=O)=O,n,n,n,n,n,n
COC(=O)C(Cc1ccc(OC(=O)c2ccccc2C)cc1)N1Cc2ccccc2C1=O (configuration not stated),n,u,u,n,u,n
CC(=O)NS(=O)(=O)c1ccc(NC(=O)/C=C/c2cn(-c3ccccc3)nc2-c2ccccc2)cc1,n,n,n,n,n,9.53µM
Cc1cc(NC(=O)CSc2nnc(NCc3ccccc3)s2)no1,n,n,n,n,x,n
Cc1cc(C(=O)COC(=O)c2n[nH]c(=O)c3ccccc23)c(C)n1C,u,n,n,u,x,1.7µM
COc1ccc2[nH]c3c(c2c1)CC(C)NC3=O (configuration not stated),u,n,n,n,x,n
COc1cccc(C(=O)Nc2nnc(-c3cccs3)s2)c1,u,3.2µM,u,0.82µM,5.6µM,1.9µM
CCOc1ccc(C(=O)/C=C/c2cn(CN3CCN(C)CC3)c3ccccc23)cc1,u,n,n,n,n,16.9µM
COc1ccccc1NC1=C(C)C(=O)CC1,u,n,n,21µM,18µM,n
Cc1cc2nc(N3CCN(C(=O)c4ccco4)CC3)sc2cc1C,u,0.79µM,2.5µM,n,x,6µM
NS(=O)(=O)c1ccc2nc(NC(=O)CS(=O)(=O)c3ccccc3)sc2c1,n,n,n,n[9.26 µM],x,n
COc1ccc(C(=O)Nc2ccc(C)cn2)c(OC)c1,u,0.35µM,u,0.092µM,x,0.19µM
Cc1cc(C)cc(N(CC(=O)NC2CCCC2)C(=O)CNC(=O)c2cccs2)c1,n,n,n,n,x,n
C=C1C(C(=O)Nc2ccc(OC)cc2)C1C(=O)Nc1ccc(OC)cc1 (configuration not stated),u,n,n,u,x,n
C[N+]1=C(/C=C/Nc2ccccc2Cl)C(C)(C)c2ccccc21,n,n,n,n,n[1.84 µM],u
COc1ccc(-c2nc3nc(C)cc(=O)n3[nH]2)cc1,n,n,n,n,n,17µM
CC(=O)N1CCN(c2ccc(NC(=O)c3cc4ccccc4o3)cc2)CC1,u,n,n,n,x,u
CCCC1CC(C(=O)N[C@H](C(C)O)C2OC(SC)[C@@H](O)C(O)C2O)N(C)C1 (some centres not stated),x,x,x,x,n,x
O=C(c1nc(-c2ccccc2)n(-c2ccccc2)n1)N1CCN(S(=O)(=O)c2ccccc2)CC1,18.4µM,n,n,n,n,n
CCOc1ccc2oc(C(=O)NC3CC(C)(C)NC(C)(C)C3)c(C)c2c1,u,n,n,n,n,n
CCc1ccc(CNC(=O)c2ccc3c(c2)c(C)c(C)n3Cc2ccccc2)cc1,x,x,x,x,x,n
SMILES,ELG1 repair inh,Rab9 prom act,NPC1 prom act,ELG1 genotoxic,SMN2 splice enh,FLuc modulator
Cc1ccc(NC(c2nnc(-c3ccccc3)o2)c2ccccc2F)c([N+](=O)[O-])c1 (configuration not stated),x,x,x,x,x,n
c1ccc2c(c1)oc1c(N3CCN(Cc4ccc5c(c4)OCO5)CC3)ncnc12,u,n,n,18.4µM,n,16.9µM
COc1ccc(NC(=O)CCC2COc3ccccc3O2)c(OC)c1 (configuration not stated),n,n,n,n,n,n
CCOc1ccc(S(=O)(=O)Nc2nc3ccccc3nc2N2CCN(C)CC2)cc1,n,n,n,n,n,n
O=C(Nc1ncn[nH]1)c1cc(S(=O)(=O)Nc2cccc(C(F)(F)F)c2)ccc1Cl,u,n,n,n,n,n
COc1ccc2cc(-c3cccnc3)ncc2c1,u,u,2.24µM,u,x,3.79µM
O=C(COc1ccc2ccccc2c1)Nc1ccccc1C(=O)O,u,n,n,n,x,17µM
COc1ccc(OC)c(NC(=O)c2cc3n(n2)C(C(F)(F)F)CC(c2ccc4c(c2)OCO4)N3)c1 (configuration not stated),n,n,n,n,n,n
O=C(NCc1ccco1)c1sc2cc(Cl)ccc2c1Cl,u,n,n,n,u,u
Brc1ccc(-c2csc(N3CCCCCC3)n2)cc1,u,n,n,n,x,8.5µM
O=C(C1COc2ccccc2O1)N1CCN(c2nc3c(F)cccc3s2)CC1 (configuration not stated),x,x,x,x,x,n
O=C(CSc1nnc(SCc2ccccc2Cl)s1)N/N=C/c1ccc(C(=O)O)cc1,n,n,n,n,x,3.38µM
CCCCCCCn1ccc(O)c(CC(=O)OC)c1=O,n,n,n,n,n,n
CCOC(=O)CC1=C(C(=O)OCC)C(c2ccc(C)o2)C(C#N)=C(N)O1 (configuration not stated),n,n,n,n,n,n
CN(C)c1ccc(NC(=S)NCC2CCCO2)cc1 (configuration not stated),u,n,n,u,13µM,u
COc1ccc(-c2cn(CC3CCCCC3)nn2)cc1,u,2.8µM,4µM,u,x,u
O=C(Cn1nnc(-c2cccs2)n1)N1CCOCC1,n,n,n,n,n,n
CCOC(=O)c1sc(-c2ccccc2)cc1NC(=O)Nc1ccc([N+](=O)[O-])cc1,6.5µM,n,n,u,n,n
COc1cccc2c(Cl)c(CCCl)c(C)nc12,n,n,n,n,n,21µM
O=C(CSc1nnc(NC(=O)c2ccccc2)s1)NC1CCCC1,u,u,u,n,x,2.69µM
Cc1ccc(C(=O)NCC(=O)NC2CCCCCC2)cc1,n,n,n,n,x,n
Nc1c2c(nc3ccc(Br)cc13)N(Cc1ccccc1)CC2,n,n,n,n,n,17µM
CCc1ccccc1NC(=O)C1=CC(c2ccc3c(c2)OCO3)=NS(=O)(=O)N1C,x,x,x,x,x,n
COc1c(O)ccc(/C=C(\C#N)c2nc3ccccc3[nH]2)c1[N+](=O)[O-],n,n,n,n,n,26.9µM
O=C(O)c1ccc2c(c1)OCO2,x,x,x,x,n,x
SMILES,ELG1 repair inh,Rab9 prom act,NPC1 prom act,ELG1 genotoxic,SMN2 splice enh,FLuc modulator
Cc1ccc(S(=O)(=O)C(CNS(=O)(=O)c2ccc(F)c(C(F)(F)F)c2)c2ccco2)cc1 (configuration not stated),x,x,x,x,x,n
COc1cccc(OC)c1C(=O)Nc1nc(COc2ccccc2)cs1,u,n,n,n,n,u
CC1(c2cccc(Br)c2)NC(=O)N(CC(=O)Nc2cccnc2Cl)C1=O (configuration not stated),n,n,n,n,x,n
Cc1cc(C(=O)COc2cccnc2[N+](=O)[O-])c(C)n1Cc1cccs1,n,n,n,u,n,23.9µM
O=C(CCSCc1ccccc1Cl)N1CCN(c2cccc(Cl)c2)CC1,n,n,n,n,n,n
CC(C)(C)Cc1nc(-c2ccccn2)no1,u,u,u,18µM,u,u

# Screens deposited in PubChem BioAssay by National Center for Advancing Translational Sciences (NCATS).
